An excerpt weighted towards active compounds, which were near 2.3% of everything screened.
M1 antag = antagonists of human M1 muscarinic receptor | P11229 | CHO-K1 hM1, Fluo-8 calcium fluorescence, ACh EC80 antagonist | inhibition, % at 3 µM | actives 1.3% (n = 360,000);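 active = percent inhibition above its own plate's cutoff, namely the mean of that plate's compound wells plus 3 SD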;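 note: peak over basal fluorescence ratio during 140 s after agonist addition; 0% = ACh EC80 plus DMSO and 100% = DMSO alone without agonist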
Target sequence (P11229 whole entry, looked up): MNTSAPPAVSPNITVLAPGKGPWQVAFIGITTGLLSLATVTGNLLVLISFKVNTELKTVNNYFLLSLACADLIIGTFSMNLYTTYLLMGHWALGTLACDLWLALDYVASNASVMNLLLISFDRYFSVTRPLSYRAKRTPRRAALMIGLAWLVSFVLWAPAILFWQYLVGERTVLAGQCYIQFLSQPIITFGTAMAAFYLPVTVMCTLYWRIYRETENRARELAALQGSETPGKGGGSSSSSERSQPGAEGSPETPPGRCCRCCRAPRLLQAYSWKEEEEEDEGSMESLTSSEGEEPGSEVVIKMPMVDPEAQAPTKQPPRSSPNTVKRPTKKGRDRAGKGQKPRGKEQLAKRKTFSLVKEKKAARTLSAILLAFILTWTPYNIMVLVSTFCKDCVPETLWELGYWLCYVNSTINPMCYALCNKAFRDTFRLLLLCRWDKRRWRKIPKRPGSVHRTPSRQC
CHO-K1 Ca ag = M1 agonist counterscreen hit in parental CHO-K1 cells; activation, % at 3 µM; Fluo-8 calcium fluorescence; scaled to maximal ATP response, vehicle zero; actives 0.48% (n = 360,000); in the data active = activation above about 15%;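 note: untransfected CHO-K1 host cells lacking M1 receptor as counterscreen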
M1 PAM parental = nonselective activator or artifact in parental CHO-K1 calcium assay. AID 602247. activation, % at 3 µM. ATP EC20, Fluo-8 calcium fluorescence; 0% at ATP EC20, 100% at ATP max. actives 0.02% (n = 360,000);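 active = activation above the run cutoff, the mean activation of all test compounds plus 3 SD, cut at about 40% in these data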;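 note: peak over basal fluorescence ratio in a 140 s read after ATP addition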
CHO-K1 Ca antag = nonselective inhibitor or artifact in parental CHO-K1 cells; ATP-induced calcium, Fluo-8 fluorescence; inhibition, % at 3 µM; actives 0.6% (n = 360,000);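 active = inhibition above a per-plate cutoff, the plate's mean sample inhibition plus 3 SD, cut at about 24% in these data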;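 note: 0% = DMSO plus EC80 ATP and 100% = DMSO alone without ATP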
M1 PAM = human CHRM1 positive allosteric modulation; CHO-K1 hM1, Fluo-8 calcium fluorescence, ACh EC20; 0% = ACh EC20, 100% = maximal ACh; activation, % at 3 µM; P11229; actives 0.088% (n = 360,000); in the data active = activation above about 19%, passing the limit was not always enough
CHRM1 agonist = human M1 muscarinic receptor agonism | activation, % at 3 µM | CHO-K1 hM1, Fluo-8 calcium fluorescence, agonist mode; 0% DMSO, 100% acetylcholine EC100 | AID 588814 | P11229 | actives 0.33% (n = 360,000);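 active = activation above the run's mean compound activation plus 3 SD, cut at about 16% in these data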;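 note: peak over basal fluorescence ratio within a 140 s kinetic read after compound addition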
* hit, by the source's call.

SMILES	M1 antag	CHO-K1 Ca ag	M1 PAM parental	CHO-K1 Ca antag	M1 PAM	CHRM1 agonist
Cc1ccc(Cc2c(C)nc3nc(SCC(=O)NCCCN4CCCC4)nn3c2C)cc1	28.8*	0.9	10.2	-14.4	-24.9	-11.7
CN1CCC(OC2c3ccccc3CCc3ccccc32)CC1	99.3*	2.8	11.8	-10.5	-29.7	-6.0
Cn1nc(-c2ccccc2)cc1NC(=O)[C@@H]1O[C@H](CO)[C@H](O)[C@H](O)[C@H]1O	-15.5	0.2	13.1	-9.1	9.7	3.0
Oc1cc(O)cc(/C=C/c2ccc(O)c(O)c2)c1	-18.5	0.0	-9.3	0.8	-6.5	27.1*
OC(COc1ccc(CNCCc2ccccc2F)cc1)CN1CCCCC1 (centres undefined)	38.1*	0.1	-10.8	1.8	-17.8	-6.8
CCOc1cc(/C=C2\SC(=S)N(Nc3ccccc3)C2=O)ccc1O	2.0	13.2	-2.2	20.8	3.6	29.1*
O=C(CN1CCN(Cc2ccc(Cl)cc2)C1=O)NCCCN1CCN(c2ccc(F)cc2)CC1	3.0	7.1	6.4	-0.9	-7.9	-2.8
O=C1OC(c2cccs2)Sc2ccccc21 (centres undefined)	-9.3	0.4	21.2	-9.7	5.9	-12.4
CC(C)NC(=O)N1CCN(c2ccncc2S(=O)(=O)N2CCOCC2)CC1	-13.9	0.3	9.8	-1.2	-5.1	-1.3
CN(C1CCCCC1)S(=O)(=O)c1ccc(S(=O)(=O)N2CCCC2)cc1	32.4*	4.6	1.0	-15.1	-23.7	-3.3
COc1ccc(/C=N/NC(=O)c2cccc(S(=O)(=O)N3CCCC3)c2)cc1O	-3.9	1.0	-9.6	-6.2	10.2	-3.1
O=C1CN(C(=O)c2cc3ccccc3oc2=O)C(c2ccccc2)c2cc(F)ccc2N1 (centres undefined)	-10.2	0.8	-5.4	-12.9	1.6	1.5
Cc1c(C(=O)N2CCN(c3ccc(F)cc3)CC2)sc2ncnc(N3CCN(c4ccccn4)CC3)c12	31.8*	9.0	2.4	8.4	-20.4	-7.3
CNS(=O)(=O)c1cccc(C(=O)OCC(=O)c2ccc3[nH]c(=O)[nH]c3c2)c1	-7.6	-0.5	-8.8	6.2	1.9	-1.8
O=C(N/N=C/c1ccco1)c1cc([N+](=O)[O-])cc([N+](=O)[O-])c1	-4.9	0.3	8.1	-0.1	8.0	-4.2
CCS(=O)(=O)c1ccc2oc(SCC(=O)Nc3ccc(OC)cc3OC)nc2c1	-3.6	1.0	26.7	-19.4	6.6	-3.1
Cc1ccc(NC(=O)C2CCN(S(C)(=O)=O)CC2)cc1Cl	-10.2	0.4	-5.0	-12.5	9.3	0.1
COc1ccc(OCC(=O)Nc2cc(NC(=O)c3ccco3)ccc2OC)cc1	-3.7	1.4	-3.6	1.1	-0.6	-1.5
Cc1ccc2nc(SCC(=O)N3CCCc4ccccc43)nc(=O)n2c1	7.5	0.2	-24.1	1.6	0.2	-1.9
CCCCCCC#Cc1cncc(C(=O)NNC(=O)Nc2cc(Cl)cc(Cl)c2)c1	-5.2	-0.2	-10.8	-1.7	4.3	-3.3
CCN1C(=O)c2ccccc2S(=O)(=O)c2ccc(C(=O)NC(C)C)cc21	-1.1	0.3	4.8	-10.5	1.8	-8.7
Nc1nc(=S)c2ncn(C3OC(CO)CC3O)c2[nH]1 (centres undefined)	-8.8	1.2	22.4	-14.8	7.4	-0.3
Cc1ccccc1NC(=O)c1ccc(CN2CCC(Cc3ccccc3)CC2)cc1	55.0*	0.7	-2.1	7.4	-21.2	-4.5
COc1ccccc1NC(=O)C1C2C=CC(C2)C1C(=O)NCc1cccnc1 (centres undefined)	18.2	-0.2	-8.8	25.6*	-7.3	-2.4
COc1ccc(N2C(=O)CC(N3CCN(S(=O)(=O)c4cc(C)ccc4C)CC3)C2=O)cc1 (centres undefined)	4.9	16.1*	1.5	12.0	-4.8	-4.1
SMILES	M1 antag	CHO-K1 Ca ag	M1 PAM parental	CHO-K1 Ca antag	M1 PAM	CHRM1 agonist
Nc1nc2ccccc2n1S(=O)(=O)c1ccc([N+](=O)[O-])cc1	30.5	0.8	10.3	-4.2	-30.7	-10.6
Cc1cc(C)cc(NC(=O)CN2CCCN(S(=O)(=O)c3ccc(Br)s3)CC2)c1	8.4	0.8	8.1	-18.3	-6.5	-6.7
C=CCn1c(SCCOc2ccc(OC)cc2)nnc1C(CO)NC(=O)c1ccc(OC)cc1 (centres undefined)	17.1	1.0	-14.3	24.8*	-7.3	-3.0
COc1ccc(S(=O)(=O)n2c(N)nc3ccccc32)cc1	99.8*	0.8	-8.9	0.0	-33.6	-10.2
Cn1c(=O)c2[nH]c(-c3ccc(S(=O)(=O)O)cc3)nc2n(C)c1=O	-19.8	0.6	7.4	-10.5	-7.8	29.2*
Cc1ccccc1OCC(=O)NCCCNC(=O)c1ccncc1	-22.2	0.3	6.3	-0.7	28.4*	3.0
C[C@H](CO)N1C[C@H](C)[C@@H](CN(C)Cc2ccc(Cl)c(Cl)c2)Oc2c(NS(=O)(=O)c3cccs3)cccc2C1=O	-17.9	1.1	4.8	-12.1	17.6	3.2
Nc1cccnc1Oc1ccc(F)cc1	3.4	3.8	7.8	-9.6	-6.7	-2.1
N#Cc1ccc(COC(=O)CN2C(=O)NC3(CCCC3)C2=O)cc1	5.7	0.8	15.4	-8.6	1.8	-1.9
Cc1cccc(C)c1NC(=O)CNC(=O)CNC(=O)c1ccc2ccccc2c1	22.9	0.7	-20.9	14.0	10.1	11.6
CC[N+](C)(C)CCN(Cc1ccc(Cl)cc1)c1ccccn1	80.3*	0.1	-4.7	-2.1	-13.3	15.2
CCN(CC)S(=O)(=O)c1cc(NC(=O)C2CCN(c3ncnc4sc(C)c(C)c34)CC2)ccc1Cl	36.5*	2.3	9.7	-8.2	-12.6	-3.1
CN1CCC(N(C)C(=S)NC(=O)c2cc(-c3cccc(Br)c3)nc3ccccc23)CC1	5.2	0.1	15.5	-2.5	14.8	1.3
CCn1nnnc1NCc1ccc(N2CCCC2)cc1	89.4*	0.4	14.4	-13.7	-22.3	-4.7
CC(=O)c1ccccc1NC(=O)c1cc(S(=O)(=O)N2CCOCC2)ccc1N1CCCC1	3.5	-0.7	-10.4	1.8	-2.4	-4.5
O=C(CSc1ncccn1)c1ccccc1Br	-1.1	0.4	-5.7	26.8*	6.7	0.3
CCS(=O)(=O)c1ccc2oc(SCC(=O)NC(C)C3CC4CCC3C4)nc2c1 (centres undefined)	7.7	1.5	-8.8	24.9*	-2.8	-3.4

Compound activity deposited in PubChem BioAssay by The Scripps Research Institute Molecular Screening Center.
